B1: Caulobacter ParB omega fusion; a variant is named by its letters at X, in order, B8GW30 (parent)
chain: MESVVVGEPGMSEGRRGLGRGLSALLGEVDAAPAQAPGEQLGGSREAPIEILQRNPDQPRRTFREEDLEDLSNSIREKGVLQPILVRPSPDTAGEYQIVAGERAWRAAQRAGLKTVPIMVRELDDLAVLEIGIIENVQRADLNVLEEALSYKVLMEKFERTQENIAQTIGKSXSHVANXMRLLXLPDEVQSYLVSGELTAXHARAIAAAADPVALAKQIIEGGLSVRETEALARKAPNLSAGKSKGGRPPRVKDTDTQALESDLSSVLGLDVSIDHRGSTGTLTITYATLEQLDDLCNRLTRGI

The full ranking holds about 81,000 sequences; the median of “one-hybrid fitness for binding parS DNA” is about -0.17, and the highest 2% start at about 0.51. Shown is part of a subset that was picked to be rich in the highest values.

From a collection of fitness landscapes (doi:10.1016/j.celrep.2020.107928) come the findings set out here.

In this assay the parent is B1. In words: one-hybrid fitness for binding parS DNA (scaled: cognate 1, non-cognate 0); higher = stronger binding. The note with it: with parS DNA site. The procedure, abridged:
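On M9-minus-histidine containing 0.1 mM IPTG and 5 mM 3-AT, E. coli USO cells with a HIS3 reporter, site 19 bp from the promoter, grew 48 hours at 37°C to select Caulobacter ParB libraries randomised at four specificity codons. Plasmids from before and after were Illumina-sequenced, with three replicate libraries pooled and variants under 10 reads left out. Fitness is the log change in variant-to-wild-type read ratio, rescaled against cognate and non-cognate.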
In the case of RHLT, the “one-hybrid fitness for binding parS DNA” value is 0.834.

As to RTLK, the “one-hybrid fitness for binding parS DNA” value is ≤ 0.2.

In the case of RHLP, the “one-hybrid fitness for binding parS DNA” value is ≤ 0.2.

TKSI: the “one-hybrid fitness for binding parS DNA” value was ≤ 0.2.

Turning to DEMS, the “one-hybrid fitness for binding parS DNA” value is ≤ 0.2.

In the case of YRHE, the “one-hybrid fitness for binding parS DNA” value was ≤ 0.2.

In the case of PEDT, the “one-hybrid fitness for binding parS DNA” value is ≤ 0.2.

On to VYPT, for which the “one-hybrid fitness for binding parS DNA” value was ≤ 0.2.

With RRGH, the “one-hybrid fitness for binding parS DNA” value was ≤ 0.2.

As for RRGS, the “one-hybrid fitness for binding parS DNA” value amounted to 0.639.

For the variant RRGN, the “one-hybrid fitness for binding parS DNA” value was 0.777.

Turning to RRGP, the “one-hybrid fitness for binding parS DNA” value was ≤ 0.2.

Regarding RCGN, the “one-hybrid fitness for binding parS DNA” value is 0.445.

For RRGD, the “one-hybrid fitness for binding parS DNA” value was ≤ 0.2.

In the case of WDVG, the “one-hybrid fitness for binding parS DNA” value is ≤ 0.2.

Regarding IHRW, the “one-hybrid fitness for binding parS DNA” value is ≤ 0.2.

For RLYH, the “one-hybrid fitness for binding parS DNA” value worked out at 0.271.

Take RLRD: the “one-hybrid fitness for binding parS DNA” value was ≤ 0.2.

Consider RLRK, for which the “one-hybrid fitness for binding parS DNA” value was ≤ 0.2.

RLYP: the “one-hybrid fitness for binding parS DNA” value is ≤ 0.2.

Turning to RLRG, the “one-hybrid fitness for binding parS DNA” value amounted to 0.966.

For the variant RLNY, the “one-hybrid fitness for binding parS DNA” value is 0.495.

In the case of RLDG, the “one-hybrid fitness for binding parS DNA” value is 0.931.

RLNQ: the “one-hybrid fitness for binding parS DNA” value was ≤ 0.2.

Regarding RLDD, the “one-hybrid fitness for binding parS DNA” value was ≤ 0.2.

For RLDP, the “one-hybrid fitness for binding parS DNA” value was ≤ 0.2.

For the variant RLYG, the “one-hybrid fitness for binding parS DNA” value came out at 1.03.

On to RLNG, for which the “one-hybrid fitness for binding parS DNA” value was 1.01.

For CISS, the “one-hybrid fitness for binding parS DNA” value was ≤ 0.2.

For EWYV, the “one-hybrid fitness for binding parS DNA” value was ≤ 0.2.

Regarding QRYM, the “one-hybrid fitness for binding parS DNA” value was ≤ 0.2.

On to QVRQ, for which the “one-hybrid fitness for binding parS DNA” value was ≤ 0.2.

THSV: the “one-hybrid fitness for binding parS DNA” value is ≤ 0.2.

As to AQCS, the “one-hybrid fitness for binding parS DNA” value is ≤ 0.2.

As to NWKY, the “one-hybrid fitness for binding parS DNA” value is ≤ 0.2.

Take KFYT: the “one-hybrid fitness for binding parS DNA” value was ≤ 0.2.

As to RQMY, the “one-hybrid fitness for binding parS DNA” value worked out at 0.474.

On to RQMT, for which the “one-hybrid fitness for binding parS DNA” value was determined as 0.881.

RQMN: the “one-hybrid fitness for binding parS DNA” value was 0.423.

Regarding RQMD, the “one-hybrid fitness for binding parS DNA” value was ≤ 0.2.

For the variant RQMP, the “one-hybrid fitness for binding parS DNA” value is ≤ 0.2.

Regarding RQMG, the “one-hybrid fitness for binding parS DNA” value was 0.973.

Consider RQMQ, for which the “one-hybrid fitness for binding parS DNA” value was ≤ 0.2.

For RQMC, the “one-hybrid fitness for binding parS DNA” value stood at 0.945.

RQMH: the “one-hybrid fitness for binding parS DNA” value came to 0.292.

With RQMS, the “one-hybrid fitness for binding parS DNA” value is 0.998.

As for RQML, the “one-hybrid fitness for binding parS DNA” value is ≤ 0.2.

Consider RQMM, for which the “one-hybrid fitness for binding parS DNA” value was 0.33.

Consider DRVV, for which the “one-hybrid fitness for binding parS DNA” value was ≤ 0.2.

With NSRG, the “one-hybrid fitness for binding parS DNA” value is ≤ 0.2.

As to SMFV, the “one-hybrid fitness for binding parS DNA” value was ≤ 0.2.

For the variant FLVT, the “one-hybrid fitness for binding parS DNA” value was ≤ 0.2.

In the case of RNHH, the “one-hybrid fitness for binding parS DNA” value is ≤ 0.2.

On to RNWN, for which the “one-hybrid fitness for binding parS DNA” value is ≤ 0.2.

Take RNWS: the “one-hybrid fitness for binding parS DNA” value amounted to 0.705.

In the case of RNPG, the “one-hybrid fitness for binding parS DNA” value was found to be 0.433.

RNLN: the “one-hybrid fitness for binding parS DNA” value is 0.251.

On to RNWP, for which the “one-hybrid fitness for binding parS DNA” value was ≤ 0.2.

With RNLD, the “one-hybrid fitness for binding parS DNA” value was ≤ 0.2.

As for RNHS, the “one-hybrid fitness for binding parS DNA” value came to 0.911.

For the variant RNLS, the “one-hybrid fitness for binding parS DNA” value was determined as 0.895.

On to RNIG, for which the “one-hybrid fitness for binding parS DNA” value stood at 0.597.

On to RNHP, for which the “one-hybrid fitness for binding parS DNA” value is ≤ 0.2.

For the variant RNIH, the “one-hybrid fitness for binding parS DNA” value was ≤ 0.2.

Turning to MDVV, the “one-hybrid fitness for binding parS DNA” value is ≤ 0.2.

As for QCYT, the “one-hybrid fitness for binding parS DNA” value was ≤ 0.2.

In the case of GRNR, the “one-hybrid fitness for binding parS DNA” value was ≤ 0.2.

EQIG: the “one-hybrid fitness for binding parS DNA” value was ≤ 0.2.

For the variant FSEV, the “one-hybrid fitness for binding parS DNA” value was ≤ 0.2.

With HKDS, the “one-hybrid fitness for binding parS DNA” value was ≤ 0.2.

In the case of YPGT, the “one-hybrid fitness for binding parS DNA” value was ≤ 0.2.

Turning to ADYG, the “one-hybrid fitness for binding parS DNA” value is ≤ 0.2.

Turning to CAGL, the “one-hybrid fitness for binding parS DNA” value is ≤ 0.2.

Turning to RNSS, the “one-hybrid fitness for binding parS DNA” value turned out to be 0.967.

On to RNSP, for which the “one-hybrid fitness for binding parS DNA” value was ≤ 0.2.

In the case of RNPS, the “one-hybrid fitness for binding parS DNA” value stood at 0.478.

In the case of RNQS, the “one-hybrid fitness for binding parS DNA” value is 0.921.

As for RNQP, the “one-hybrid fitness for binding parS DNA” value was ≤ 0.2.

Regarding RNGS, the “one-hybrid fitness for binding parS DNA” value turned out to be 0.873.

As for RNGP, the “one-hybrid fitness for binding parS DNA” value is ≤ 0.2.

On to RNSN, for which the “one-hybrid fitness for binding parS DNA” value came to 0.385.

RNYS: the “one-hybrid fitness for binding parS DNA” value was found to be 0.85.

On to RNYH, for which the “one-hybrid fitness for binding parS DNA” value was ≤ 0.2.

RNQH: the “one-hybrid fitness for binding parS DNA” value is ≤ 0.2.

Consider RNGD, for which the “one-hybrid fitness for binding parS DNA” value was ≤ 0.2.

For the variant GNAI, the “one-hybrid fitness for binding parS DNA” value is ≤ 0.2.

Consider MPRT, for which the “one-hybrid fitness for binding parS DNA” value was ≤ 0.2.

As to LHGD, the “one-hybrid fitness for binding parS DNA” value is ≤ 0.2.

Consider GSGG, for which the “one-hybrid fitness for binding parS DNA” value was ≤ 0.2.

Consider TQRY, for which the “one-hybrid fitness for binding parS DNA” value is ≤ 0.2.

Regarding LATY, the “one-hybrid fitness for binding parS DNA” value was ≤ 0.2.

Consider GQKN, for which the “one-hybrid fitness for binding parS DNA” value is ≤ 0.2.

On to HRKI, for which the “one-hybrid fitness for binding parS DNA” value was ≤ 0.2.

In the case of RNRN, the “one-hybrid fitness for binding parS DNA” value came out at 0.371.

For the variant RNRP, the “one-hybrid fitness for binding parS DNA” value is ≤ 0.2.

With RNRS, the “one-hybrid fitness for binding parS DNA” value is 0.961.

With RNCS, the “one-hybrid fitness for binding parS DNA” value was 0.83.

As for RNCD, the “one-hybrid fitness for binding parS DNA” value is ≤ 0.2.

For the variant RNCN, the “one-hybrid fitness for binding parS DNA” value was determined as 0.304.

Regarding RNID, the “one-hybrid fitness for binding parS DNA” value was ≤ 0.2.

For the variant RNIS, the “one-hybrid fitness for binding parS DNA” value turned out to be 0.65.

With RNIN, the “one-hybrid fitness for binding parS DNA” value was ≤ 0.2.

On to ELGN, for which the “one-hybrid fitness for binding parS DNA” value was ≤ 0.2.

Take PYSK: the “one-hybrid fitness for binding parS DNA” value was ≤ 0.2.

NITG: the “one-hybrid fitness for binding parS DNA” value is ≤ 0.2.

For KRPK, the “one-hybrid fitness for binding parS DNA” value is ≤ 0.2.

As for EVIR, the “one-hybrid fitness for binding parS DNA” value was ≤ 0.2.

Take FSHN: the “one-hybrid fitness for binding parS DNA” value was ≤ 0.2.

Turning to RCFI, the “one-hybrid fitness for binding parS DNA” value is ≤ 0.2.

For the variant IRLE, the “one-hybrid fitness for binding parS DNA” value is ≤ 0.2.

PFDT: the “one-hybrid fitness for binding parS DNA” value was ≤ 0.2.

With RPFA, the “one-hybrid fitness for binding parS DNA” value is ≤ 0.2.

Regarding RNFA, the “one-hybrid fitness for binding parS DNA” value is 0.301.

As to RDFA, the “one-hybrid fitness for binding parS DNA” value is ≤ 0.2.

Take RCFA: the “one-hybrid fitness for binding parS DNA” value was determined as 0.589.

Regarding RWFA, the “one-hybrid fitness for binding parS DNA” value was 0.298.

With RSFA, the “one-hybrid fitness for binding parS DNA” value is 0.558.

Take IFQR: the “one-hybrid fitness for binding parS DNA” value is ≤ 0.2.

Regarding PTLA, the “one-hybrid fitness for binding parS DNA” value was ≤ 0.2.

For the variant RHFY, the “one-hybrid fitness for binding parS DNA” value is 0.377.

RHFF: the “one-hybrid fitness for binding parS DNA” value is ≤ 0.2.

Turning to RHAH, the “one-hybrid fitness for binding parS DNA” value is 0.202.

As for RHFG, the “one-hybrid fitness for binding parS DNA” value came to 0.876.

RHAD: the “one-hybrid fitness for binding parS DNA” value is ≤ 0.2.

Consider RHAG, for which the “one-hybrid fitness for binding parS DNA” value was 0.969.

On to DYKT, for which the “one-hybrid fitness for binding parS DNA” value is ≤ 0.2.

On to SRQA, for which the “one-hybrid fitness for binding parS DNA” value is ≤ 0.2.

Consider DEKR, for which the “one-hybrid fitness for binding parS DNA” value is ≤ 0.2.

Take SVMF: the “one-hybrid fitness for binding parS DNA” value was ≤ 0.2.

On to RSFT, for which the “one-hybrid fitness for binding parS DNA” value amounted to 0.751.

With RSFN, the “one-hybrid fitness for binding parS DNA” value stood at 0.383.

With RSFH, the “one-hybrid fitness for binding parS DNA” value was ≤ 0.2.

RPFT: the “one-hybrid fitness for binding parS DNA” value is ≤ 0.2.

As for RCFT, the “one-hybrid fitness for binding parS DNA” value was 0.955.

Regarding REFT, the “one-hybrid fitness for binding parS DNA” value was ≤ 0.2.

Turning to WLLH, the “one-hybrid fitness for binding parS DNA” value was ≤ 0.2.

Consider REVI, for which the “one-hybrid fitness for binding parS DNA” value is ≤ 0.2.

For the variant SAPY, the “one-hybrid fitness for binding parS DNA” value was ≤ 0.2.

RLWG: the “one-hybrid fitness for binding parS DNA” value worked out at 0.995.

As for RLWQ, the “one-hybrid fitness for binding parS DNA” value was ≤ 0.2.

In the case of RRWF, the “one-hybrid fitness for binding parS DNA” value was ≤ 0.2.

Take RTWQ: the “one-hybrid fitness for binding parS DNA” value is ≤ 0.2.

Regarding RLWR, the “one-hybrid fitness for binding parS DNA” value is ≤ 0.2.

With RRWK, the “one-hybrid fitness for binding parS DNA” value is ≤ 0.2.

Take RMWG: the “one-hybrid fitness for binding parS DNA” value turned out to be 0.991.

With RTWF, the “one-hybrid fitness for binding parS DNA” value is 0.275.

For RTWG, the “one-hybrid fitness for binding parS DNA” value is 1.03.

Consider RMWY, for which the “one-hybrid fitness for binding parS DNA” value was determined as 0.497.

As to RMWR, the “one-hybrid fitness for binding parS DNA” value was ≤ 0.2.

Regarding RRWG, the “one-hybrid fitness for binding parS DNA” value worked out at 0.906.

Regarding CQNS, the “one-hybrid fitness for binding parS DNA” value was ≤ 0.2.

Consider QVGP, for which the “one-hybrid fitness for binding parS DNA” value is ≤ 0.2.

QTRM: the “one-hybrid fitness for binding parS DNA” value is ≤ 0.2.
